From ChEMBL document CHEMBL3988442, “University of Dundee, Small-Polar-MMV Screening Library” (2021)
Values joined by “and” are separate entries in the source; they are usually repeats but may differ in a detail not shown here. Identical values can stand only once. Screen size: about 38,000 compounds; about 1,200 (3.2%) showed an effect of 50% or more. The median lay at about -58%. The sample holds strong results, similar compounds and a random draw of the others, so the mix is not that of the screen.

Test system: Plasmodium falciparum
Assay: Calibr Malaria Delayed Death Assay SOP
Format: functional, organism-based
Design: scale not given: in the data most compounds retested in dose-response had high values
Conditions: concentration 4.99e-06 (unit not given; other assays of the set use mol/L)

SMILES	Percent Effect	Percent Effect (4.99 µM)
Fc1cccc(N2CCCC3(C2)CN(c2ncccn2)CCO3)c1.O=C(O)C(F)(F)F.O=C(O)C(F)(F)F (stereo unspecified)	69.94%	–
COc1ccc(CCNC(=O)NC2CCCC2)cc1OC	-80.35%	–
Clc1cccc2c3c([nH]c12)CCN(Cc1cc2n(n1)CCNC2)C3	78.46%	–
CC(C)N(CC1CCCN(Cc2ccon2)C1)C(=O)OC(C)(C)C (stereo unspecified)	-9.372%	–
COc1ccc(CN2C[C@@H](CN(C)C)[C@@H](CO)C2)cc1OC	-68.69%	–
CC(C)Oc1cccc(C(O)CNC(=O)NCc2cccs2)c1 (stereo unspecified)	-103.2%	–
COc1ccc(CNC(=O)c2ccc(Cl)cc2F)cc1C(=O)O	-124.3%	–
COCCN1C[C@H]2[C@@H](C1)N(Cc1cnn(C)c1)CC[C@H]2OC.O=C(O)C(F)(F)F.O=C(O)C(F)(F)F	-59.33%	–
COc1cccc(CCn2ccnc2-c2cn(C3CCNCC3)nn2)c1	–	-32.98% and -26.9%
O=S(=O)(c1ccc(F)cc1Cl)N1CCCC1c1ccncc1 (stereo unspecified)	-22.12%	–
COCCN(Cc1cccs1)c1nc(CCN)nc2ccccc12	61.62%	–
NCC(c1ccccc1)N1CCc2sccc2C1 (stereo unspecified)	56.94%	–
Cc1cc(CN2CCC(CNS(=O)(=O)c3c(C)noc3C)CC2)c(C)o1	26.64%	–
CC(NCCc1nccn1Cc1ccccc1)c1ccsc1 (stereo unspecified)	82.98%	–
CC(NC(=O)NCC1(c2ccc(F)cc2)CCCC1)c1nncn1C (stereo unspecified)	-7.891%	–
CNC(=O)CS(=O)(=O)C1CCN(S(=O)(=O)c2ccccc2Cl)CC1	-120%	–
CNC(=O)[C@H]1C[C@@H]2CN(C(=O)c3cccnc3)C[C@@H]2N1S(C)(=O)=O.O=C(O)C(F)(F)F	-51.87%	–
CN(C)CCNCC1COCc2c(-c3ccnn3C)nnn2C1 (stereo unspecified)	-61.69%	–
COCC1c2c(cnn2CC2CC2)CCN1Cc1cc(C)on1.O=C(O)C(F)(F)F.O=C(O)C(F)(F)F (stereo unspecified)	-52.73%	–
CC(Nc1cccc(F)c1C#N)c1cccc(S(N)(=O)=O)c1 (stereo unspecified)	-56.47%	–
OC1(CNC2CCN(c3ccccn3)CC2)CCc2ccccc21 (stereo unspecified)	27.14%	–
CCCNCc1ccc(-c2cc(N)nc3[nH]ccc23)cc1	71.86%	–
O=C1CC2(CCSC2)C(=O)N1Cc1coc(-c2ccccc2)n1 (stereo unspecified)	-69.36%	–
Cc1c(C)c(C)c2[nH]c(-c3cn(C4CCNCC4)nn3)nc2c1C	30.06%	–

SMILES	Percent Effect	Percent Effect (4.99 µM)
Cc1n[nH]cc1CNC(=O)Nc1cccc(OCC(F)(F)F)c1	-36.62%	–
CCCn1cc(S(=O)(=O)N[C@H]2CN(CC(N)=O)C[C@@H]2C2CC2)cn1	-97.89%	–
CNC(=O)C1CCN(S(C)(=O)=O)CC1	-158.4%	–
Cc1csc(C(=O)NCCn2nc(-n3cncn3)ccc2=O)c1	-119.2%	–
CN1CC[C@H](N(C)Cc2ccccc2)C[C@H](O)C1	2.065%	–
CN1CCCC1CCn1ccnc1-c1ccc2ccccc2n1 (stereo unspecified)	54.89%	–
Cc1cc(CN2CCC(c3nccn3C(C)C)CC2)ccc1F	18.24%	–
Cc1ccc2nc(CN(C)Cc3n[nH]c4c3CCCCC4)[nH]c2c1C	85.65%	–
CN1CCC2(CC1)OC(C(=O)NCc1cccnc1)Cn1ccnc12 (stereo unspecified)	-146%	–
CCN1CC(c2ccccc2)CC2(CCN(Cc3ncc[nH]3)CC2)C1 (stereo unspecified)	87.85%	–
CCN(C)S(=O)(=O)NCC1CCN(Cc2ccccc2F)C1 (stereo unspecified)	42.63%	–
Cc1noc(C)c1CN1CCCC1C(=O)OCc1ccccc1 (stereo unspecified)	-68.08%	–
c1ccc2sc(N3CCC4(CCCN4Cc4ncc[nH]4)CC3)nc2c1	19.28%	–
O=c1[nH][nH]cc1-c1ccnc(NCCc2ccc(F)cc2)n1	-53.75%	–
CC(NCCCN1CCCC1=O)c1ccc(F)cc1N(C)C (stereo unspecified)	-66.62%	–
CCC(C)[C@H](N)c1nnc(SCC(=O)Nc2ccc(C)cc2C)o1.Cl (stereo partly specified)	-23.34%	–
Clc1cc(CN2CCCC(Cn3cncn3)C2)c2ncccc2c1 (stereo unspecified)	36.9%	–
Cn1ccnc1-c1ccc(NCc2cn3c(n2)SCC3)nn1	-229.6%	–
COC(=O)C1CN(Cc2nc(-c3ccccc3)cs2)C[C@@H](C)O1 (stereo partly specified)	-63.3%	–
CN(C)[C@@H]1CCN(c2ncccn2)[C@H]1Cc1ccccc1	77.2%	–
CCn1nc(C)c(C(=O)N2C[C@@H](CN(C)C)[C@@H](CO)C2)c1C	–	-17.38% and -19.57%
CNCCCNC1CCN(c2ccc(-n3ccnc3)cc2)CC1	32.68%	–
CNC(=O)[C@H]1C[C@@H]2CN(C(=O)NCCc3ccccc3)C[C@H]1O2	-57.69%	–
Cc1cc(=O)[nH]c(=O)n1-c1ccccc1Br	-82.44%	–

SMILES	Percent Effect	Percent Effect (4.99 µM)
O=C(CSc1ccc2c(c1)OCCO2)NS(=O)(=O)c1ccccc1Br	-14.98%	–
O=C(c1cccc(CO)n1)N1CCCC1c1nc2cc(F)ccc2[nH]1 (stereo unspecified)	-67.52%	–
CCn1nc(C)cc1C(=O)N1C[C@@H]2C[C@@H](c3noc(C)n3)O[C@@H]2C1	-70.6%	–
Cc1cnc(N2CC[C@@H]3O[C@@H](COCC(=O)N(C)C)CC[C@@H]32)nc1.O=C(O)C(F)(F)F	-30.4%	–
c1cnn(CC2CCCN2Cc2noc(C3CC3)n2)c1 (stereo unspecified)	-115.2%	–
CCC(C)N1CCc2nc(N3CCCC3)nc(NC(C)C)c2C1 (stereo unspecified)	77.92%	–
CCC(CNS(C)(=O)=O)Oc1ccccc1C (stereo unspecified)	-141.4%	–
Cc1c(C(C)NC2CSCCSC2)cnn1-c1ccc(F)cc1F (stereo unspecified)	-8.599%	–
Cc1ccc(C(=O)Nc2nnc(C(C)C)s2)c(-n2cnnn2)c1C	-117.2%	–
CCOc1ccc(C(=O)N2CCCCC2Cn2nc(C)cc2C)cn1 (stereo unspecified)	-93.63%	–
Cn1cc(N2CCC3(CCCN(Cc4ccoc4)C3)C2=O)cn1 (stereo unspecified)	-100.7%	–
Cc1nc(CN2CCCN(Cc3nc4ccccc4o3)CC2)no1	-14.25%	–
Cn1nc(CN2CCC(c3ccncc3)CC2)c2c(Cl)cccc21	-16.19%	–
CCc1nccn1-c1cccc(C2CCCN(C3CCCCC3)C2)n1 (stereo unspecified)	50.94%	–
COc1ccc(C(C)N2CCC(CO)CC2)cc1Cl (stereo unspecified)	-19.12%	–
O=C(O)CN1CCC(c2ccccc2)CC1	-86.8%	–
CCc1nc(N)nc(N2CCCC3(CCN(C)CC3)CC2)c1C	75.43%	–
CCCc1cncnc1N1CCC(NCc2ccc(O)cc2)CC1	48.9%	–
Cc1cc(CN2CCOC(CNc3cccnn3)C2)no1 (stereo unspecified)	-113%	–
Cc1ccsc1C(Cc1ccccc1)NC(=O)CNC(=O)C1CC1 (stereo unspecified)	68.17%	–
Cc1noc(C)c1C(C)NC(=O)N1CCN(c2cccs2)CC1 (stereo unspecified)	-38.18%	–
CCN(C)CC1CCN(c2ncc(Br)cn2)C1 (stereo unspecified)	-58.14%	–
CCc1cnc(C)nc1NCCN1CCC(O)CC1	-33.54%	–
